# Key:
# Assay in all cases: SPOT peptide array binding signal intensity (averaged, normalized) (arbitrary units (background-subtracted, floor 0; scale differs between SH3 domains)); higher = stronger binding of the SH3 domain to the peptide
# [1] = molecular target: CaNbp2
# Method: (§1)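 GST-tagged SH3 domains from S. cerevisiae (Sc), A. gossypii (Ag), C. albicans (Ca) and S. pombe (Sp) were incubated at 10 ug/ml overnight at 4 C on cellulose SPOT membranes carrying 292 synthetic 15-mer peptides mined from the S. cerevisiae proteome (cysteines replaced by serines). Binding was detected with anti-GST antibody, HRP secondary and chemiluminescence, quantified with Genespotter, and reported as normalized spot intensities averaged over biological replicates.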
# [2] = molecular target: CaRvs167
# Method: as §1
# [3] = molecular target: CaRvs167-3
# Method: as §1
# [4] = molecular target: CaSho1
# Method: as §1
# [5] = molecular target: CaSla1-D1-D2
# Method: as §1
# [6] = molecular target: CaSla1-D3
# Method: as §1
# [7] = molecular target: ScAbp1
# Method: as §1
# [8] = molecular target: ScBbc1
# Method: as §1
# [9] = molecular target: ScBem1-D1
# Method: as §1
# [10] = molecular target: ScBzz1-D1
# Method: as §1
# [11] = molecular target: ScBzz1-D2
# Method: as §1
# [12] = molecular target: ScCyk3
# Method: as §1
# [13] = molecular target: ScFus1
# Method: as §1
# [14] = molecular target: ScHof1
# Method: as §1
# [15] = molecular target: ScHse1
# Method: as §1
# [16] = molecular target: ScLsb1
# Method: as §1
# [17] = molecular target: ScLsb2
# Method: as §1
# [18] = molecular target: ScLsb3
# Method: as §1
# [19] = molecular target: ScLsb4
# Method: as §1
# [20] = molecular target: ScMyo3
# Method: as §1
# [21] = molecular target: ScMyo5
# Method: as §1
# [22] = molecular target: ScNbp2
# Method: as §1
# [23] = molecular target: ScPex13
# Method: as §1
# [24] = molecular target: ScRvs167
# Method: as §1
# [25] = molecular target: ScSho1
# Method: as §1
# [26] = molecular target: ScSla1-D1-D2
# Method: as §1
# [27] = molecular target: ScSla1-D3
# Method: as §1
# [28] = molecular target: SpAbp1-D1
# Method: as §1
# [29] = molecular target: SpBbc1
# Method: as §1
# [30] = molecular target: SpBzz1-D1
# Method: as §1
# [31] = molecular target: SpBzz1-D2
# Method: as §1
# [32] = molecular target: SpCyk3
# Method: as §1
# [33] = molecular target: SpHof1
# Method: as §1
# [34] = molecular target: SpHof1-2
# Method: as §1
# [35] = molecular target: SpHof1-3
# Method: as §1
# [36] = molecular target: SpHse1
# Method: as §1
# [37] = molecular target: SpLsb1
# Method: as §1
# [38] = molecular target: SpLsb4
# Method: as §1
# [39] = molecular target: SpMyo1
# Method: as §1
# [40] = molecular target: SpNbp2
# Method: as §1
# [41] = molecular target: SpPex13
# Method: as §1
# [42] = molecular target: SpRvs167
# Method: as §1
# [43] = molecular target: SpSla1-D1-D2
# Method: as §1
# [44] = molecular target: SpSla1-D3
# Method: as §1
# [45] = molecular target: AgAbp1
# Method: as §1
# [46] = molecular target: AgBbc1
# Method: as §1
# [47] = molecular target: AgBem1-D1
# Method: as §1
# [48] = molecular target: AgBzz1-D1
# Method: as §1
# [49] = molecular target: AgBzz1-D2
# Method: as §1
# [50] = molecular target: AgCyk3
# Method: as §1
# [51] = molecular target: AgFus1
# Method: as §1
# [52] = molecular target: AgHof1
# Method: as §1
# [53] = molecular target: AgHse1
# Method: as §1
# [54] = molecular target: AgLsb1
# Method: as §1
# [55] = molecular target: AgLsb4
# Method: as §1
# [56] = molecular target: AgMyo5
# Method: as §1
# [57] = molecular target: AgNbp2
# Method: as §1
# [58] = molecular target: AgRvs167
# Method: as §1
# [59] = molecular target: AgSho1
# Method: as §1
# [60] = molecular target: AgSla1-D1-D2
# Method: as §1
# [61] = molecular target: AgSla1-D3
# Method: as §1
# [62] = molecular target: CaAbp1-D1
# Method: as §1
# [63] = molecular target: CaAbp1-D2
# Method: as §1
# [64] = molecular target: CaBbc1
# Method: as §1
# [65] = molecular target: CaBem1-D1
# Method: as §1
# [66] = molecular target: CaBzz1-D1
# Method: as §1
# [67] = molecular target: CaBzz1-D2
# Method: as §1
# [68] = molecular target: CaCyk3
# Method: as §1
# [69] = molecular target: CaFus1
# Method: as §1
# [70] = molecular target: CaHof1
# Method: as §1
# [71] = molecular target: CaHse1
# Method: as §1
# [72] = molecular target: CaLsb1
# Method: as §1
# [73] = molecular target: CaLsb4
# Method: as §1
# [74] = molecular target: CaMyo5
# Method: as §1
binder,measurement,setting,value
RLSRLLLSLPPESFT,SPOT peptide array binding signal intensity,[1],287
same,SPOT peptide array binding signal intensity,[2],64.2
same,SPOT peptide array binding signal intensity,[3],1010
same,SPOT peptide array binding signal intensity,[4],588
same,SPOT peptide array binding signal intensity,[5],≤ 0
same,SPOT peptide array binding signal intensity,[6],45.5
same,SPOT peptide array binding signal intensity,[7],49
same,SPOT peptide array binding signal intensity,[8],1.25
same,SPOT peptide array binding signal intensity,[9],102
same,SPOT peptide array binding signal intensity,[10],94
same,SPOT peptide array binding signal intensity,[11],118
same,SPOT peptide array binding signal intensity,[12],89
same,SPOT peptide array binding signal intensity,[13],1180
same,SPOT peptide array binding signal intensity,[14],1
same,SPOT peptide array binding signal intensity,[15],1930
same,SPOT peptide array binding signal intensity,[16],1.5
same,SPOT peptide array binding signal intensity,[17],9
same,SPOT peptide array binding signal intensity,[18],127
same,SPOT peptide array binding signal intensity,[19],4.5
same,SPOT peptide array binding signal intensity,[20],≤ 0
same,SPOT peptide array binding signal intensity,[21],6
same,SPOT peptide array binding signal intensity,[22],176
same,SPOT peptide array binding signal intensity,[23],1.75
same,SPOT peptide array binding signal intensity,[24],20.3
same,SPOT peptide array binding signal intensity,[25],1770
same,SPOT peptide array binding signal intensity,[26],≤ 0
same,SPOT peptide array binding signal intensity,[27],5.75
same,SPOT peptide array binding signal intensity,[28],198
same,SPOT peptide array binding signal intensity,[29],0.5
same,SPOT peptide array binding signal intensity,[30],315
same,SPOT peptide array binding signal intensity,[31],≤ 0
same,SPOT peptide array binding signal intensity,[32],10
same,SPOT peptide array binding signal intensity,[33],252
same,SPOT peptide array binding signal intensity,[34],24.2
same,SPOT peptide array binding signal intensity,[35],441
same,SPOT peptide array binding signal intensity,[36],1330
same,SPOT peptide array binding signal intensity,[37],1.25
same,SPOT peptide array binding signal intensity,[38],20
same,SPOT peptide array binding signal intensity,[39],6.5
same,SPOT peptide array binding signal intensity,[40],76
same,SPOT peptide array binding signal intensity,[41],16
same,SPOT peptide array binding signal intensity,[42],13.7
same,SPOT peptide array binding signal intensity,[43],≤ 0
same,SPOT peptide array binding signal intensity,[44],6
KFIPSRPAPKPPSSA,SPOT peptide array binding signal intensity,[45],1640
same,SPOT peptide array binding signal intensity,[46],1210
same,SPOT peptide array binding signal intensity,[47],98
same,SPOT peptide array binding signal intensity,[48],70
same,SPOT peptide array binding signal intensity,[49],69.5
same,SPOT peptide array binding signal intensity,[50],≤ 0
same,SPOT peptide array binding signal intensity,[51],≤ 0
same,SPOT peptide array binding signal intensity,[52],26.2
same,SPOT peptide array binding signal intensity,[53],37
same,SPOT peptide array binding signal intensity,[54],674
same,SPOT peptide array binding signal intensity,[55],30.5
same,SPOT peptide array binding signal intensity,[56],1380
same,SPOT peptide array binding signal intensity,[57],11400
same,SPOT peptide array binding signal intensity,[58],5.5
same,SPOT peptide array binding signal intensity,[59],≤ 0
same,SPOT peptide array binding signal intensity,[60],51
same,SPOT peptide array binding signal intensity,[61],1
same,SPOT peptide array binding signal intensity,[62],1850
same,SPOT peptide array binding signal intensity,[63],1020
same,SPOT peptide array binding signal intensity,[64],1910
same,SPOT peptide array binding signal intensity,[65],1550
same,SPOT peptide array binding signal intensity,[66],1780
same,SPOT peptide array binding signal intensity,[67],1310
same,SPOT peptide array binding signal intensity,[68],46
same,SPOT peptide array binding signal intensity,[69],75
same,SPOT peptide array binding signal intensity,[70],≤ 0
same,SPOT peptide array binding signal intensity,[71],2.25
same,SPOT peptide array binding signal intensity,[72],≤ 0
same,SPOT peptide array binding signal intensity,[73],190
same,SPOT peptide array binding signal intensity,[74],24
same,SPOT peptide array binding signal intensity,[1],6170
same,SPOT peptide array binding signal intensity,[2],51
same,SPOT peptide array binding signal intensity,[3],2
same,SPOT peptide array binding signal intensity,[4],≤ 0
same,SPOT peptide array binding signal intensity,[5],1010
same,SPOT peptide array binding signal intensity,[6],65.5
same,SPOT peptide array binding signal intensity,[7],323
same,SPOT peptide array binding signal intensity,[8],716
same,SPOT peptide array binding signal intensity,[9],≤ 0
same,SPOT peptide array binding signal intensity,[10],87
same,SPOT peptide array binding signal intensity,[11],8
same,SPOT peptide array binding signal intensity,[12],1
same,SPOT peptide array binding signal intensity,[13],0.5
same,SPOT peptide array binding signal intensity,[14],1
same,SPOT peptide array binding signal intensity,[15],≤ 0
same,SPOT peptide array binding signal intensity,[16],51.8
same,SPOT peptide array binding signal intensity,[17],288
same,SPOT peptide array binding signal intensity,[18],982
same,SPOT peptide array binding signal intensity,[19],13
same,SPOT peptide array binding signal intensity,[20],2740
same,SPOT peptide array binding signal intensity,[21],1420
same,SPOT peptide array binding signal intensity,[22],8490
same,SPOT peptide array binding signal intensity,[23],2800
same,SPOT peptide array binding signal intensity,[24],396
same,SPOT peptide array binding signal intensity,[25],18
same,SPOT peptide array binding signal intensity,[26],1290
same,SPOT peptide array binding signal intensity,[27],769
same,SPOT peptide array binding signal intensity,[28],602
same,SPOT peptide array binding signal intensity,[29],110
same,SPOT peptide array binding signal intensity,[30],1050
same,SPOT peptide array binding signal intensity,[31],32.8
same,SPOT peptide array binding signal intensity,[32],≤ 0
same,SPOT peptide array binding signal intensity,[33],9.75
same,SPOT peptide array binding signal intensity,[34],9.25
same,SPOT peptide array binding signal intensity,[35],144
same,SPOT peptide array binding signal intensity,[36],140
same,SPOT peptide array binding signal intensity,[37],62
same,SPOT peptide array binding signal intensity,[38],865
same,SPOT peptide array binding signal intensity,[39],3260
same,SPOT peptide array binding signal intensity,[40],1060
same,SPOT peptide array binding signal intensity,[41],90
same,SPOT peptide array binding signal intensity,[42],319
same,SPOT peptide array binding signal intensity,[43],≤ 0
same,SPOT peptide array binding signal intensity,[44],≤ 0
